Bioassay records deposited in PubChem by Broad Institute.
Compounds with a hit are over-represented: about 6.7% of the library has one in this group of screens.
T cruzi growth-1: T. cruzi intracellular proliferation inhibitors, primary screen, cell-based, beta-gal Tulahuen parasites, NIH3T3 host, luminescence; T. cruzi beta-gal in NIH3T3, GalScreen luminescence, 90 h; inhibition, % at 8.34 µM; 77,000 tested, 5.9% active;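 active = mean inhibition above about 93%, with at least 55% of replicates each passing it, limit read from the data, passing the limit was not always enough; inconclusive = only one of those two conditions holds; inactive = neither condition holds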
Pf Dd2 growth: P. falciparum Dd2 growth inhibitors, primary screen, SYBR Green fluorescence, single dose replicates; activity change, % at 10 µM; 72 h; active compounds read low; 94,000 tested, 2.3% active; in the data active = activity change below about -80%; inconclusive = no clear call, values can overlap the other calls
C diff growth: C. difficile growth inhibitors, primary screen, HTS; growth activity, negative = inhibition, % at 16 µg/mL (by protocol); 86,000 tested, 0.25% active; Clostridium difficile clinical isolate growth, OD600, 24 h; active compounds read low;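 active = mean growth activity at or below -80% and every replicate also at or below -80%; inconclusive = mean at or below -80% but some replicate above -80%; inactive = mean growth activity above -80%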;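 note: 0% = DMSO wells and -100% = levofloxacin 16 µg/mL wells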
T cruzi growth-2: T. cruzi intracellular proliferation inhibitors, confirmation, cell-based, NIH3T3 host, beta-gal parasite, luminescence, cherry-pick | shares compounds with T cruzi growth-1 | inhibition, % at 8.35 µM | AID 651739, 2012 | T. cruzi beta-gal in NIH3T3, GalScreen luminescence, 90 h | 5,600 tested, 72% active;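 active = mean replicate inhibition above about 95% and at least 55% of replicates individually reaching it, limit read from the data; inconclusive = only one of the two criteria is met; inactive = neither criterion is met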
T cruzi growth-3: inhibitors of intracellular T. cruzi replication, confirmation, NIH3T3 host cells, beta-gal parasites, cherry-pick, set 2. shares compounds with T cruzi growth-1. T. cruzi beta-gal in NIH3T3, GalScreen luminescence, 90 h. inhibition, % at 2.09 µM. 5,600 tested, 21% active. AID 651740, 2012;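 active = mean inhibition above about 95%, with at least 55% of replicates also reaching it, limit read from the data; inconclusive = meets just one of the two conditions; inactive = meets neither condition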;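 note: plate controls were neutral control median for no effect and positive control median for full effect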
NIH3T3 tox: cytotoxicity in mouse NIH/3T3 fibroblasts, confirmation, cytotoxicity control for T. cruzi proliferation inhibitor project, cell-based, cherry-pick, single point | 5,600 tested, 14% active | NIH/3T3 viability, CellTiter-Glo ATP luminescence, 90 h | cytotoxicity (signal decrease), % at 8.35 µM | shares compounds with T cruzi growth-1;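 active = mean signal decrease across replicates above about 35% based on untreated-well scatter, with enough replicates individually passing, limit read from the data; inconclusive = no rule stated though some were filed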;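 note: 0% = median of neutral control wells and 100% = median of positive control wells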
3T3 cytotox 2: NIH/3T3 fibroblast cytotoxicity, confirmation, cytotoxicity control, cell-based, cherry-pick, single point, set 2 | 5,600 tested, 56% active | NIH/3T3 viability, CellTiter-Glo ATP luminescence, 90 h | shares compounds with T cruzi growth-1 | inhibition, % at 24.9 µM | AID 651744, 2012;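 active = mean loss of cell viability signal at or above a set limit, and enough replicates individually reaching it; inconclusive = meets only the mean limit or only the replicate share; inactive = meets neither condition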;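 note: 0% = median of neutral control wells and 100% = median of positive control wells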
An asterisk follows results filed as active; ? = inconclusive; . = no result given; + = active, no number.

SMILES	T cruzi growth-1	Pf Dd2 growth	C diff growth	T cruzi growth-2	T cruzi growth-3	NIH3T3 tox	3T3 cytotox 2
COc1ccccc1CNC(=O)C[C@H]1CC[C@H]2[C@@H](COC[C@H](O)CN2Cc2cccc(-c3ccncc3)c2)O1	120*	.	2	98*	79	3	24
C[C@@H]1CN([C@@H](C)CO)C(=O)Cc2cc(NC(=O)CCN3CCOCC3)ccc2O[C@H]1CN(C)S(C)(=O)=O	-13	9	-1	.	.	.	.
O=C(Nc1ccccc1)N[C@H]1CC[C@@H](CCn2cc(C3(O)CCCC3)nn2)O[C@H]1CO	31	12	-4	.	.	.	.
COc1ccc(S(=O)(=O)Nc2ccc3c(c2)C(=O)N([C@@H](C)CO)C[C@@H](C)[C@@H](CN(C)C(=O)Nc2ccc4c(c2)OCO4)OCCCC[C@H](C)O3)cc1	35	-51	1	.	.	.	.
COc1ccc(S(=O)(=O)N(C)C[C@@H]2Oc3ccc(NC(=O)Cn4cnnn4)cc3C(=O)N([C@@H](C)CO)C[C@H]2C)cc1	-15	19	-3	.	.	.	.
C[C@@H]1CCCCO[C@H](CN(C)S(=O)(=O)c2ccc(F)cc2)[C@@H](C)CN([C@H](C)CO)C(=O)c2cc(NC(=O)Nc3cccc4ccccc34)ccc2O1	63	-3	-3	.	.	.	.
Cc1ccc(S(=O)(=O)N(C)C[C@H]2OCCCC[C@@H](C)Oc3ccc(NS(=O)(=O)c4cccs4)cc3C(=O)N([C@@H](C)CO)C[C@H]2C)cc1	103*	-49	.	112*	63	-10	-18
C[C@@H]1CCCCO[C@@H](CN(C)Cc2ccccc2)[C@H](C)CN([C@@H](C)CO)C(=O)c2cc(NC(=O)Nc3cccc4ccccc34)ccc2O1	107*	-8	26	103*	104*	6	106*
C[C@H]1CCCCO[C@@H](CN(C)C(=O)Nc2ccc(C(F)(F)F)cc2)[C@@H](C)CN([C@@H](C)CO)C(=O)c2cc(NC(=O)c3ccncc3)ccc2O1	108*	-83*	9	109*	67	18	?
O=C(c1cccc(F)c1)N1C[C@@H]2[C@H](c3ccccc31)[C@@H](CO)N2C(=O)C1CC1	-7	-3	0	.	.	.	.
CC(C)NC(=O)N1[C@H](CO)[C@@H](c2ccc(C#CC3CCCCC3)cc2)[C@@H]1C#N	99*	-49	-4	94	105*	-20	105*
COCC(=O)Nc1ccc2c(c1)OC[C@H](C)N(Cc1cccc(F)c1)C[C@H](C)[C@@H](OC)CN(C)C2=O	.	-19	-3	.	.	.	.
C/C=C/c1ccc([C@@H]2[C@H](CO)N3CCCCN(C(=O)Nc4ccc(F)cc4)C[C@@H]23)cc1	59	3	56	.	.	.	.
C[C@@H]1CCCCO[C@@H](CN(C)C(=O)Nc2ccc(F)cc2)[C@H](C)CN([C@H](C)CO)C(=O)c2cc(NS(=O)(=O)c3ccc(F)cc3)ccc2O1	84	-53	4	.	.	.	.
C[C@@H]1CN([C@H](C)CO)C(=O)c2cc(NS(=O)(=O)c3ccc(Cl)cc3)ccc2O[C@@H](C)CCCCO[C@H]1CN(C)Cc1ccc(C(F)(F)F)cc1	94	-12	39	.	.	.	.
C[C@@H]1CCCCO[C@@H](CN(C)S(=O)(=O)c2ccc(Cl)cc2)[C@@H](C)CN([C@H](C)CO)C(=O)c2cc(NC(=O)CCC(F)(F)F)ccc2O1	29	-78	4	.	.	.	.
COc1ccccc1S(=O)(=O)N1CC[C@@H]2[C@H]1c1cc(-c3ccccc3F)ccc1N[C@@H]2CO	102*	21	-1	97*	86	26	8
CC=Cc1ccc2n(c1=O)C[C@@H]1[C@@H](CO)[C@H](C(=O)NC3CCCC3)N(C(=O)C3CCC3)[C@H]21 (mixture of isomers)	.	60	2	.	.	.	.
C[C@@H]1CN([C@H](C)CO)C(=O)Cc2cc(NC(=O)Nc3cccc4ccccc34)ccc2O[C@H]1CN(C)C(=O)Nc1ccc(F)cc1	26	-17	-3	.	.	.	.
CC(C)C(=O)Nc1ccc2c(c1)C(=O)N(C)[C@H]1CC[C@H](CC(=O)Nc3cccc(F)c3)O[C@@H]1CO2	-22	-5	2	.	.	.	.
COCCCNC(=O)[C@]1(Cc2ccccc2N=[N+]=[N-])N=C(c2ccc(OCCCO)cc2)O[C@@H]1c1ccccc1	.	.	7	.	.	.	.
C/C=C/c1ccc([C@@H]2[C@H](CO)N3CCCCN(C(=O)Nc4cc(F)ccc4F)C[C@@H]23)cc1	92	-57	24	.	.	.	.
CCc1cnc(N2[C@@H](C#N)[C@@H](c3ccc(C#CC(C)C)cc3)[C@@H]2CO)s1	97*	-4	-5	101*	108*	26	74*
C[C@@H]1CCCCO[C@H](CN(C)S(=O)(=O)c2ccc(Cl)cc2)[C@H](C)CN([C@@H](C)CO)C(=O)c2cc(NC(=O)Nc3cccc4ccccc34)ccc2O1	101*	-80	1	109*	104*	2	11
CCCC(=O)Nc1ccc2c(c1)C(=O)N(C)[C@H]1CC[C@@H](CC(=O)O)O[C@@H]1CO2	-20	-13	4	.	.	.	.
SMILES	T cruzi growth-1	Pf Dd2 growth	C diff growth	T cruzi growth-2	T cruzi growth-3	NIH3T3 tox	3T3 cytotox 2
CC(C)CC#Cc1ccc2c(c1)O[C@@H](CN(C)Cc1ccccn1)[C@H](C)CN([C@H](C)CO)S2(=O)=O	123*	-70	7	104*	65	19	105*
CN1CCN(C(=O)c2cc3c(c(-c4cccc(-c5ccc(C#N)cc5)c4)n2)[C@@H](CCO)N([S@](=O)C(C)(C)C)C3)CC1	37	22	.	.	.	.	.
COc1ccc(NC(=O)N2CCCCN3[C@H](CO)[C@H](c4ccc(C#CCC(C)C)cc4)[C@@H]3C2)cc1	121*	-90*	-12	108*	96*	?	83*
O=C(Nc1ccccc1F)N1CCCCN2[C@H](CO)[C@@H](c3ccc(C#Cc4cccnc4)cc3)[C@@H]2C1	99*	-26	30	108*	90	21	55*
CNC[C@H]1Oc2ccc(NC(=O)NC(C)C)cc2C(=O)N([C@@H](C)CO)C[C@H]1C	-10	12	1	.	.	.	.
CO[C@@H]1CN(C)C(=O)c2cc(NC(=O)CC(F)(F)F)ccc2OC[C@H](C)N(C(=O)C2CCOCC2)C[C@@H]1C	.	-11	-4	.	.	.	.
COc1ccc(NC(=O)Nc2ccc3c(c2)C(=O)N([C@@H](C)CO)C[C@H](C)[C@@H](CN(C)Cc2ccc(Cl)c(Cl)c2)OCCCC[C@@H](C)O3)cc1	126*	-87*	0	102*	114*	-5	28
CC(C)C#Cc1ccc([C@@H]2[C@@H](CO)N3CCCCN(C(=O)NC(C)C)C[C@H]23)cc1	92	19	-13	.	.	.	.
C[C@H](CO)N1C[C@H](C)[C@H](CN(C)Cc2ccc(C(=O)O)cc2)OCc2cnnn2CCCC1=O	.	28	-2	.	.	.	.
C[C@@H]1CN([C@H](C)CO)S(=O)(=O)c2ccc(Br)cc2O[C@@H]1CN(C)S(=O)(=O)c1ccc(F)cc1	87	1	.	.	.	.	.
